Screens (PubChem BioAssay)
Shown are actives, neighbours in structure and some others; about 8.1% of the full set was active somewhere.
ELG1 DNA repair – ELG1-dependent DNA repair inhibition. HEK293T ELG1-luciferase reporter, luminescence, 16 h; DNA damage induced by 5-fluorouridine. 2.3% of 330,000 active. Potency, µM (highest dose often 46.1 µM), inactives show at the highest dose activity change, negative = inhibition, actives largely listed as inhibitors. AID 504467; further: on the % scale 0 is the no-effect control and ±100 the full control effect; nearly all actives have a fitted effect of over 55% in size
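HEK293T cells expressing luciferase-tagged ELG1 (2,000/well) received 5-Fluorouridine plus compound or DMSO for 16 hr at 37 °C. Luciferase was read by ONE-Glo luminescence after 30 min at room temperature.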
SW480 rerep – DNA re-replication induction in SW480 cells. SW480 DNA re-replication, Hoechst DNA content imaging, 48 h. Potency, µM (series often up to 46.1 µM), for inactives: at the top dose re-replication activation, most hits filed as activators. 1.8% of 340,000 active; further: % of control where 0% means no effect; nearly all actives have a fitted effect of over 55% in size
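Image-based read-out: total Hoechst fluorescence of nuclei (405 nm excitation, 500-530 nm emission), with hits raising the fraction of high-intensity nuclei. SW480 colon cells incubated 48 hr with compounds at 37 C.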
KB-V1 cytotox – kills drug-selected multidrug resistant KB-V1 cells | KB-V1 MDR cells viability, CellTiter-Glo, 72 h | Potency, µM (highest dose often 46.1 µM), usual class: cytotoxic | 3.4% of 400,000 active | AID 1347076; further: on the % scale 0 is the no-effect control and ±100 the full control effect; nearly all actives have a fitted effect of over 60% in size
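Potencies derive from concentration-effect curves fitted to normalized luminescence (CellTiter-Glo) of KB-V1 cells treated for 72 h at 37 degrees C in phenol-red-free DMEM containing 10% FBS.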
KB-3-1 tox – KB-3-1 parental cell cytotoxicity | KB-3-1 viability, CellTiter-Glo ATP luminescence, 72 h | Potency, µM (doses to about 46.1 µM), actives largely listed as cytotoxic | 1.4% of 400,000 active | AID 1347075; further: on the % scale 0 is the no-effect control and ±100 the full control effect; nearly all actives have a fitted effect of over 60% in size
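72 h, 37 °C compound treatment of KB-3-1 parental cells; CellTiter-Glo added, 10 min, luminescence read. Data corrected against DMSO-only plates and normalized before curve fitting.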
MCF10A rerep – induces DNA re-replication in MCF 10a normal breast cells | MCF 10A DNA re-replication, Hoechst nuclear intensity, 48 h | Potency, µM (series often up to 46.1 µM), for inactives: at the top dose activity, positive = re-replication, actives largely listed as activators | 2.9% of 350,000 active; further: % of control where 0% means no effect; nearly all actives have a fitted effect of over 50% in size
ELG1 FLuc counter – luciferase inhibition in cell-free luciferin readout for ELG1 hits; Potency, µM (top dose mostly 46.1 µM), inactives show top-dose activity change, negative = inhibition, usual class: inhibitors; 3% of 350 active; cell-free firefly luciferase luminescence counter-screen, ViewLux; shares compounds with ELG1 DNA repair; AID 624247; further: on the % scale 0 is the no-effect control and ±100 the full control effect
ELG1 Luc conf – inhibits ELG1-dependent DNA repair in HEK293T cells, confirmed; 68% of 670 active; Potency, µM (doses to about 46.1 µM), for the others: at the highest dose activity change, negative = inhibition, usual class: inhibitors; AID 624248; HEK293T ELG1-luciferase levels, luminescence; cells co-treated with 5-fluorouridine; shares compounds with ELG1 DNA repair; further: on the % scale 0 is the no-effect control and ±100 the full control effect; nearly all actives have a fitted effect of over 55% in size
ELG1-Luc MMS – confirmation of human ELG1 repair inhibitors, MMS stimulated; HEK293T luciferase-tagged ELG1 level, MMS stimulated; Potency, µM (top dose mostly 46.1 µM), inactives show top-dose activity change, negative = inhibition, hits mostly inhibitors; 53% of 670 active; shares compounds with ELG1 DNA repair; further: on the % scale 0 is the no-effect control and ±100 the full control effect; nearly all actives have a fitted effect of over 60% in size
ELG1 5FU viab – confirmation of ELG1 repair inhibitors: viability with 5FU; 670 tested, under 10 active; Potency, µM (series often up to 46.1 µM), for inactives: at the highest dose activity change, negative = viability loss, most hits filed as cytotoxic; cell viability with 5-FU, ELG1-dependent repair; shares compounds with ELG1 DNA repair;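 further: ELG1-luc HEK293T cells cotreated with 5-fluorouridine at 10 µM final; viability measured 16 h after compound addition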
ELG1 MMS viab – confirmation of ELG1 repair inhibitors: viability with MMS; shares compounds with ELG1 DNA repair; Cell viability with MMS, ELG1-dependent DNA repair; Potency, µM (doses to about 46.1 µM), for inactives: top-dose activity change, negative = viability loss, hits mostly cytotoxic; 33% of 670 active; AID 624251;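 further: ELG1-luc HEK293T cells co-treated with 10 µM MMS; viability read 16 h after compound addition; on the % scale 0 is the no-effect control and ±100 the full control effect; nearly all actives have a fitted effect of over 60% in size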
Cell viab unstim – unstimulated viability counter-screen for ELG1 repair hits; shares compounds with ELG1 DNA repair; cell viability counter-screen, unstimulated, luminescence; Potency, µM (highest dose often 45.9 µM), without a hit: at the highest dose activity change, negative = loss of viability, actives largely listed as cytotoxic; 8% of 900 active; AID 624252;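 further: compound exposure lasted 16 hours before reading; on the % scale 0 is the no-effect control and ±100 the full control effect; nearly all actives have a fitted effect of over 55% in size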
FLuc biochem – inhibits purified firefly luciferase, counter-screen for ELG1 hits | shares compounds with ELG1 DNA repair | purified firefly luciferase, luminescence counter-screen | Potency, µM (top dose mostly 57.5 µM), without a hit: top-dose activity, negative = inhibition, actives largely listed as inhibitors | 10% of 350 active | AID 624253; further: on the % scale 0 is the no-effect control and ±100 the full control effect
An asterisk follows results filed as active; i = inactive; u = inconclusive; x = not tested or not shown; ! = not active in a repeat. The call rests on the fitted dose curve; in most records, active means well fitted curve in the direction sought with a large enough effect; inconclusive means small, poorly fitted or top-dose-only effect, or another doubt; inactive means no such curve, though single readings can be large; an effect the other way counts as inactive or inconclusive. Potency means the concentration at half of the fitted maximal effect.

SMILES	ELG1 DNA repair	SW480 rerep	KB-V1 cytotox	KB-3-1 tox	MCF10A rerep	ELG1 Luc conf	ELG1-Luc MMS	ELG1 5FU viab	ELG1 MMS viab	Cell viab unstim	others
CCOC(=O)N1CCN(C(=O)c2ccc3c(c2)N=C(CC)c2cc(C)ccc2S3)CC1	u	-16.2%	i	i	0.4%	x	x	x	x	x
COc1ccccc1N1CCN(C(=O)CCCN2C(=O)c3cccc4cccc(c34)C2=O)CC1	4.61µM*	4.3%	u	i	u	7.91µM*	u	u	-4.1%	u
CCOC(=O)N1CCN(C(=O)c2cnn3c(C(F)F)cc(-c4ccc(C)cc4)nc23)CC1	3.66µM*	7.4%	u	u	-0.7%	3.53µM*	5.4%	u	-7.8%	u
COc1ccc(CCN2C(=O)CSC2=Nc2ccc(C(C)C)cc2)cc1OC	4.11µM*	9.2µM*	3.26µM*	3.66µM*	16.4µM*	25µM*	2.5µM*	u	1.99µM*	15.8µM*
Cc1nc2sc3c(NCc4ccco4)ncnc3c2c2c1COC(C)(C)C2	2.59µM*	u	18.4µM*	u	u	3.54µM*	22.3µM*	u	-11.2%	u	ELG1 FLuc counter=-6.7%;FLuc biochem=-3.8%
O=C(COc1ccc(C(=O)NCC2CCCO2)cc1)Nc1cccc(C(F)(F)F)c1 (configuration not stated)	3.26µM*	-6.3%	i	i	13.3%	u	u	11.0%	u	-4.1%
COc1cccc(N2CC(NS(=O)(=O)c3cccnc3)CC2=O)c1 (configuration not stated)	4.11µM*	-43.3%	i	i	10.7%	27.1%	11.0%	4.0%	u	10.4%
O=C1CCC[C@@H]2Cc3nc4cc5c(cc4cc3[C@@H]3CCN1[C@H]23)OCO5	x	-18.6%	18.4µM*!	i	-3.0%	x	x	x	x	u
O=C(N/N=C/c1c(F)c(F)c(F)c(F)c1F)c1cc(-c2ccccc2)nc2ccccc12	-5.7%	-2.8%	i	i	1.5%	x	x	x	x	x
CCOc1cc(/C=N/Nc2cc(C)nc(-n3nc(C)cc3C)n2)ccc1O	2.59µM*	u	i	i	u	6.28µM*	u	u	u	u
COc1ccc(/C(C)=N/Nc2nncc3ccccc23)cc1	u	-5.8%	i	i	-8.1%	x	x	x	x	x
COc1cc(NC(=O)c2cc3ccccc3o2)ccc1NC(=O)c1ccco1	u	u	i	i	u	x	x	x	x	x
COc1ccc(CCNC(=O)c2ccc(OCC(=O)N3CCOCC3)c(OC)c2)cc1	-2.9%	-6.9%	i	i	-1.1%	x	x	x	x	x
CC1(C)Cc2c(c(N3CCOCC3)nc3sc4c(=O)[nH]cnc4c23)CS1	-6.5%	-1.8%	u	i	-3.3%	14.1µM*	6.4%	u	12.7%	-5.5%	ELG1 FLuc counter=6.0%;FLuc biochem=2.8%
Cc1cc(C)cc(NC(=O)CCc2nc3sc4c(c3c(=O)[nH]2)CCCC4)c1	-11.5%	u	u	u	u	x	x	x	x	u	ELG1 FLuc counter=8.0%;FLuc biochem=-4.3%
O=C(NNc1ccnc2cc(Cl)ccc12)C1CCCCC1	0.517µM*	-0.2%	u	5.8µM*	17.2%	-8.9%	0.889µM*	-5.4%	0.706µM*	u	ELG1 FLuc counter=-16.6%;FLuc biochem=-7.8%
COCC(C)n1c(C)cc(C(=O)COC(=O)c2cc(=O)[nH]c3ccccc23)c1C (configuration not stated)	u	-3.1%	20.6µM*	i	7.3%	x	x	x	x	6.1%
CCOc1cc(N2CCOCC2)c(OCC)cc1NC(=O)c1nn(CC)c(=O)c2ccccc12	2.31µM*	11.7%	3.66µM*	u	u	2.23µM*	14.1µM*	-8.7%	u	u
O=c1c2ccccc2oc2ccc(-c3ccoc3)cc12	x	x	u	i	x	x	x	x	x	u
O=C(CC1(O)CCCCC1)OC1CCCC1	x	-2.8%	x	x	2.6%	x	x	x	x	x
O=C(Nc1ccccc1N1CCCC1)c1cc(S(=O)(=O)N2CCOCC2)ccc1Cl	1.8%	-3.0%	i	i	-0.6%	x	x	x	x	x
CCOC(=O)C1C(C#N)=C(N)OC(C)=C1c1ccncc1 (configuration not stated)	18.0%	3.0%	i	i	17.5%	x	x	x	x	x
O=C(NCCCc1ccccc1)C1CCN(c2nnc(-n3cccc3)s2)CC1	-7.1%	-9.2%	u	u	1.1%	x	x	x	x	x
C=CC[C@@H](Cc1ccc(F)cc1)C(=O)OC[C@@H]1CCCN1C(=O)[C@H](CC=C)CC(=O)N[C@H](CO)Cc1ccccc1	u	17.6%	u	u	u	x	x	x	x	x
Cc1ccc(Cn2ccc(NC(=O)c3nn(C)cc3[N+](=O)[O-])n2)cc1	u	11.6µM*	10.3µM*	u	13µM*	u	u	-0.9%	-0.5%	-7.4%
CCOC(=O)N1CCN(C(=O)CSCC(=O)Nc2nc(-c3ccc(-c4ccccc4)cc3)cs2)CC1	10.3µM*	2.4%	i	u	13.0%	x	x	x	x	15.8µM*	ELG1 FLuc counter=-9.0%;FLuc biochem=u
